# Activity calls are given as the source filed them. How the calls were made is not given here. Square brackets hold non-standard residues; d marks the D form. Peptide text beside a SMILES is read from it. Dolaproine = CO[C@@H]([C@@H]1CCCN1)[C@@H](C)C(=O)O; Dil = CC[C@H](C)[C@H](NC)[C@@H](CC(=O)O)OC; NMeV = CN[C@H](C(=O)O)C(C)C
# Experiment: Identification of antibody-drug conjugate (ADC) payloads which are substrates of ATP-binding cassette drug efflux transporters: cell line panel data
# Conditions: 99 cancer cell line panel, CellTiter-Glo viability, 48 h; stronger effect = lower value
# Text: Antibody-drug conjugates (ADCs) feature an antibody recognizing a specific protein joined to a potent toxic payload. Numerous antibody-drug conjugates have received FDA approval; however, clinical resistance arises. Resistance mechanisms include decreased expression or mutation of the antibody target, impaired payload release, or increased expression of ATP-binding cassette (ABC) efflux transporters associated with multidrug resistance. We therefore sought to characterize the activity of ADC payloads across a broad set of cancer cell lines. We performed a high-throughput screen with 27 common ADC payloads against a panel of 99 cell lines to assess sensitivity to various payloads. Duocarmycin DM and PNU-159682 were exquisitely toxic across the panel of cancer cell lines of varying origins. These findings highlight the potentially broad applicability of Duocarmycin DM and PNU-159682 as ADC payloads in future ADC development.
# Compounds were sourced from Levena Biopharma (San Diego, CA), Selleck Chem (Houston, TX), ChemieTek (Indianapolis, IN), or Microsource Discovery Systems (Gaylordsville, CT). Cell line sources and culture conditions were as follows: CAL-27 (ATCC: CRL-2095) and Hs 766T (ATCC: HTB-134) were grown in DMEM media +10% FBS. RKO (ATCC: CRL-2577), A-427 (ATCC: […]), BT-20 (ATCC: HTB-19), Detroit562 (ATCC: CCL-138), HARA-B (Cytion: 300465), PA-1 (ATCC: CRL-1572), TCCSUP (ATCC: […]), UM-UC-3 (ATCC: CRL-1749), and WI-38 (ATCC: CCL-75) were grown in EMEM media +10% FBS. AGS (ATCC: CRL-1739) was grown in F12K media +10% FBS. JJN-3 (DSMZ: ACC 541) was grown in IMDM media +20% FBS. 769-P (ATCC: CRL-1933), 786-O (ATCC: CRL-1932), A-375 (ATCC: CRL-1619), A-431 (ATCC: CRL-1555), A-549 (ATCC: CCL-185), A2780 (Cytion: 300491), ACHN (ATCC: CRL-1611), BT-474 (ATCC: HTB-20), BT-549 (ATCC: HTB-122), CCRF-CEM (ATCC: CCL-119), Daudi (ATCC: CCL-213), HaCaT (Cytion: 300493), HCC38 (ATCC: CRL-2314), HCC827 (ATCC: CRL-2868), HCT15 (ATCC: CCL-225), HEL 92.1.7 (ATCC: TIB-180), Hs 352.Sk (ATCC: CRL-7250), Hs578T (ATCC: HTB-126), HT-1080 (ATCC: CCL-121), HuCC-T1 (Riken Bioresource Center: RCB1960), HuP-T3 (DSMZ: ACC 259), HuP-T4 (DSMZ: ACC 223), IM-9 (ATCC: CCL-159), JJ012 (Gift: Karina Galoian (University of Miami)), JM-1 (ATCC: CRL-10423), K-562 (ATCC: CCL-243), Kasumi-3 (ATCC: CRL-2725), KMS-12-BM (DSMZ: ACC 551), LOUCY (ATCC: CRL-2629), LoVo (ATCC: CCL-229), MCF-7 (ATCC: HTB-22), MDA-MB-231 (ATCC: HTB-26), MDA-MB-436 (ATCC: HTB-130), MDA-MB-468 (ATCC: HTB-132), MIA PaCa-2 (ATCC: CRL-1420), MM1.R (ATCC: CRL-2975), MM1.S (ATCC: CRL-2974), NALM-6 (ATCC: CRL-3273), NCI-H1299 (ATCC: CRL-5803), NCI-H1355 (ATCC: CRL-5865), NCI-H1395 (ATCC: CRL-5868), NCI-H1437 (ATCC: CRL-5872), NCI-H2122 (ATCC: CRL-5985), NCI-H2170 (ATCC: CRL-5928), NCI-H226 (ATCC: CRL-5826), NCI-H23 (ATCC: CRL-5800), NCI-H322M (NIH: NCI-60), NCI-H460 (ATCC: HTB-177), NCI-H522 (ATCC: CRL-5810), NCI-H929 (ATCC: CRL-3580), NIH 3T3 (ATCC: CRL-1658), OCI-M2 (DSMZ: ACC 619), OPM-2 (DSMZ: ACCC 50), OVCAR-3 (ATCC: HTB-161), OVCAR-4 (Gift: Phil Lorenzi MD Anderson), OVCAR-8 (Gift: Phil Lorenzi MD Anderson), Panc 10.05 (ATCC: CRL-2547), PANC-1 (ATCC: CRL-1469), Pfeiffer (ATCC: CRL-2632), PL45 (ATCC: CRL-2558), PSN1 (ATCC: CRL-3211), Raji (ATCC: CCL-86), RD (Gift: Mari Yohe NCI), RPMI-8226 (ATCC: CRM-CCL-155), RS4;11 (ATCC: CRL-1873), SK-BR-3 (ATCC: HTB-30), SK-MEL-28 (ATCC: HTB-72), SMS-CTR (Gift: Mari Yohe NCI), SNU-16 (ATCC: CRL-5974), SU-DHL-8 (ATCC: CRL-2961), SU.86.86 (ATCC: CRL-1837), SW1990 (ATCC: CRL-2172), SW403 (ATCC: CCL-230), SW480 (ATCC: CCL-228), SW579 (ATCC: HTB-107), T-47D (ATCC: HTB-133), T24 (ATCC: HTB-4), and U-937 (ATCC: CRL-1593.2) were grown in RPMI +10% FBS. U266B1 (ATCC: TIB-196) were grown in RPMI +15% FBS. ME-1 (ATCC: HB-119), MOLM-13 (DSMZ: ACC 554), AMO1 (DSMZ: ACC 538), MOLP-8 (DSMZ: ACC 569), MV4-11 (ATCC: CRL-9591), PL-21 (DSMZ: ACC 536), and L-363 (DSMZ: ACC 49) were grown in RPMI +20% FBS. […]
row,SMILES,viability AUC
1,CC[C@H](C)[C@@H]([C@H](N)CC(=O)N1CCC[C@H]1[C@H](OC)[C@@H](C)C(=O)N[C@@H](Cc1ccccc1)c1nccs1)N(C)C(=O)[C@@H](NC(=O)[C@H](C(C)C)N(C)C)C(C)C,769 (active)
2,COc1cccc2c1C(=O)c1c(O)c3c(c(O)c1C2=O)C[C@@](O)(C(=O)CO)C[C@@H]3O[C@H]1C[C@H]2[C@H](O[C@@H]3[C@@H](OC)OCCN32)[C@H](C)O1,549 (active)
3,COC(=O)c1cc2c3c(cc(O)c2[nH]1)N(C(=O)c1cc2cc(OC)c(OC)c(OC)c2[nH]1)CC3CCl (stereo unspecified),651 (active)
4,CCN(C(C)=O)[C@H]1CO[C@@H](O[C@H]2[C@H](O[C@H]3C#C/C=C\C#C[C@]4(O)CC(=O)C(NC(=O)OC)=C3/C4=C\CSSSC)O[C@H](C)[C@@H](NO[C@H]3C[C@H](O)[C@H](SC(=O)c4c(C)c(I)c(O[C@@H]5O[C@@H](C)[C@H](O)[C@@H](OC)[C@H]5O)c(OC)c4OC)[C@@H](C)O3)[C@@H]2O)C[C@@H]1OC,700 (active)
5,COc1ccc(C2=CN3C(=O)c4cc(OC)c(OCCCOc5cc6c(cc5OC)C(=O)N5C=C(c7ccc(N)cc7)C[C@@H]5C=N6)cc4N=C[C@H]3C2)cc1,762 (active)
6,CC[C@H](C)[C@@H]([C@@H](CC(=O)N1CCC[C@H]1[C@H](OC)[C@@H](C)C(=O)N[C@@H](Cc1ccccc1)C(=O)O)OC)N(C)C(=O)[C@@H](NC(=O)[C@@H](NC)C(C)C)C(C)C (H-[NMeV]V[Dil][Dolaproine]F-OH),938 (active)
7,CC[C@H](C)[C@@H]([C@H](N)CC(=O)N1CCC[C@H]1[C@H](OC)[C@@H](C)C(=O)N[C@@H](Cc1ccccc1)c1nccs1)N(C)C(=O)[C@@H](NC(=O)[C@@H](NC)C(C)C)C(C)C,738 (active)
8,CC(C)(C)OC(=O)Nc1ccc2[nH]c(C(=O)N3C[C@@H](CCl)c4c3cc(O)c3ccccc43)cc2c1,645 (active)
9,CN(C)CCOc1ccc2[nH]c(C(=O)N3C[C@@H](CCl)c4c3cc(O)c3ccccc43)cc2c1,514 (active)
10,CCN[C@H]1CO[C@@H](O[C@H]2[C@H](O[C@H]3C#C/C=C\C#C[C@]4(O)CC(=O)C(NC(=O)OC)=C3/C4=C\CSSSC)O[C@H](C)[C@@H](NO[C@H]3C[C@H](O)[C@H](SC(=O)c4c(C)c(I)c(O[C@@H]5O[C@@H](C)[C@H](O)[C@@H](OC)[C@H]5O)c(OC)c4OC)[C@@H](C)O3)[C@@H]2O)C[C@@H]1OC,635 (active)
11,COc1cc2cc(c1Cl)N(C)C(=O)C[C@H](O)[C@]1(C)O[C@H]1[C@H](C)C1C[C@@](O)(NC(=O)O1)[C@H](OC)/C=C/C=C(\C)C2,1010 (active)

# Reference: PubChem BioAssay AID2202241 (National Center for Advancing Translational Sciences (NCATS), 2025)
